Source: PubChem BioAssay (National Center for Advancing Translational Sciences (NCATS))
Rows were chosen to be rich in hits. Some 12% of all compounds tested hit in one or more screens of this group.
Pf growth 96h – P. falciparum growth inhibition at 96 hours. P. falciparum luciferase reporter growth, 96 h. Potency, µM (series often up to 28.7 µM), usual class: inhibitors. actives 6.9% (n = 320,000)
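Infected RBCs, 2% Hct / 0.05% parasitemia final; luciferase-reporter P. falciparum; cpd 96 h, 37 C, 5% CO2; luciferase detection reagent; luminescence.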
Sm TGR block – blocks Schistosoma mansoni thioredoxin glutathione reductase; Potency, µM (highest dose often 114 µM), most hits filed as inhibitors; actives 3% (n = 360,000); Q962Y6; purified TGR, DTNB reduction, TNB absorbance 405 nm; further: nearly all actives have a fitted effect of over 60% in size
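TGR 20 nM + NADPH 100 uM (dispensed conc.), cpd preinc 15 min RT; start with NADPH (500 uM addition) then DTNB (15 mM addition). Kinetic TNB absorbance, 405 nm filter. Four-parameter Hill fit across titration.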
SARS PLpro yeast – SARS-CoV PLP inhibition in yeast | Potency, µM (doses to about 32.9 µM), most hits filed as activators | S. cerevisiae expressing SARS-CoV PLpro, growth rescue | actives 0.19% (n = 330,000) | AID 485353; calls by dose curve; further: nearly all actives have a fitted effect of over 55% in size
AmpC inh detg – AmpC beta-lactamase inhibition with detergent present; Potency, µM (top dose mostly 114 µM), most hits filed as inhibitors; AmpC hydrolysis of nitrocefin, absorbance 480 nm, 0.01% Triton; AID 485294; actives 0.041% (n = 370,000); further: nearly all actives have a fitted effect of over 25% in size
Target sequence (P00811 whole entry, looked up): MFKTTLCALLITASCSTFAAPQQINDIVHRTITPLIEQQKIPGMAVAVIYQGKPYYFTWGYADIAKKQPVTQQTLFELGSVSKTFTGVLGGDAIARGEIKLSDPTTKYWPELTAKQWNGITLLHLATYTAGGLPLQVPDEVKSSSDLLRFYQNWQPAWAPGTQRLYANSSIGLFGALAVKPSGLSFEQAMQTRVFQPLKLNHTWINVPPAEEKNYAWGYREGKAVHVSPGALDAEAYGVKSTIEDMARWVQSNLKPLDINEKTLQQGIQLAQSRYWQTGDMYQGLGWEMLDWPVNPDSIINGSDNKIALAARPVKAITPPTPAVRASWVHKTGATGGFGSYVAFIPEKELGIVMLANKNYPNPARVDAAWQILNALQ
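AmpC (5.3 nM in the dispensed reagent) in 20 mM phosphate pH 7.0 with 0.01% (detergent screen) or 0.0001% Triton X-100 was preincubated with compounds for 15 min at room temperature. Nitrocefin was then added from an 800 uM solution, and hydrolysis was followed at 480 nm.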
Pf growth 48h – inhibits P. falciparum growth in the first generation, 48 h. P. falciparum luciferase growth in erythrocytes, 48 h. Potency, µM (series often up to 28.7 µM), actives largely listed as inhibitors. actives 5.9% (n = 310,000)
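Parasite viability was followed by luminescence of a genomically integrated firefly luciferase. Cultures held 0.1% parasitemia at 2% hematocrit (final), incubated under 5% CO2 at 37 C.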
AmpC inh no detg – AmpC beta-lactamase inhibition without detergent | P00811 | AmpC nitrocefin hydrolysis, absorbance 480 nm, 0.0001% Triton | Potency, µM (titrated, usually from 57.1 µM), hits mostly inhibitors | actives 0.52% (n = 330,000); further: nearly all actives have a fitted effect of over 20% in size
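20 mM phosphate pH 7.0 + 0.01% (detergent screen) or 0.0001% Triton X-100; 5.3 nM AmpC reagent; cpd preinc 15 min RT; nitrocefin (800 uM stock) to start; A480 q20 s × 4 min; Activity was normalised to no-enzyme and no-compound control wells.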
A number is an active result; . = inactive; ? = inconclusive; / = no result shown; [ ] = dose if it differs, or a comment. Unless noted, the call rests on the fitted dose curve; in most records, active means well fitted curve in the direction sought with a large enough effect; inconclusive means small, poorly fitted or top-dose-only effect, or another doubt; inactive means no such curve, though single readings can be large; an effect the other way counts as inactive or inconclusive.

SMILES	Pf growth 96h	Sm TGR block	SARS PLpro yeast	AmpC inh detg	Pf growth 48h	AmpC inh no detg
COC(=O)C1(O)CC(CC(C)C)=NN1C(=O)c1ccccc1 (centres undefined)	0.29µM	.	.	.	.	?
COc1ccc(OC)c(CN2CCC(C(=O)N3CCOCC3)CC2)c1	9.3µM	.	.	.	.	.
CCCCNc1nnc(SCC(=O)N2CCN(S(=O)(=O)c3ccc4ccccc4c3)CC2)s1	5.22µM	.	.	.	/	.
Cc1ccc2nc(-c3cccc(Br)c3)cc(C(=O)NC3=NCCS3)c2c1	.	/	.	.	4.7µM	.
COC(=O)C1=C(C)N=c2s/c(=C/c3cccs3)c(=O)n2C1c1ccc(F)cc1 (centres undefined)	?	.	.	?	?	.
CC(=O)Nc1cc2c(=O)n(Cc3ccccc3)c(C)nc2cc1N1CCOCC1	.	6.3µM	.	.	.	.
CCc1ccc(-n2nc3cc(C)c(N)cc3n2)cc1	13µM	.	.	.	.	.
CCCCNC(=S)N/N=C/c1ccc(C)s1	1.7µM	.	?	.	/	.
CCN1CCc2c(sc(NC(=O)c3ccc(S(=O)(=O)N(CC)c4ccccc4)cc3)c2C(N)=O)C1	13µM	.	.	.	?	.
CCOc1ccc(-n2nc(C(=O)N3CCN(CC)CC3)c3ccccc3c2=O)cc1	?	.	.	.	4.15µM	.
Cn1cc(S(=O)(=O)N2CCOCC2)cc1C(=O)Nc1ccc(Cl)cc1	7.4µM	.	.	?	.	.
O=C(O)CSCCn1cccn1	13µM	.	.	?	.	.
COc1ccc(C2CC(=O)N(CC(=O)Nc3ccc(C)c(Cl)c3)c3ccccc3S2)cc1OC (centres undefined)	/	.	/	.	/	/
COc1ccc(/C=C/C(=O)Nc2cccc(S(=O)(=O)NC3=NCCCCC3)c2)cc1	.	.	.	?	.	.
COCCCNC(=S)N(Cc1cccnc1)Cc1ccc(OC)c(OC)c1	?	.	.	.	.	.
COC(=O)Cn1ccc2cc(S(=O)(=O)N3CCCCCC3)ccc21	?	.	.	.	.	.
CCCn1c2ccccc2c2cnn(CC(=O)NCCCN3CCCC(C)C3)c(=O)c21 (centres undefined)	15µM	.	.	.	.	.
CCCN(Cc1nnc(-c2cccs2)o1)C(=O)CN1C(=O)NC2(CCC(C)CC2)C1=O (centres undefined)	.	.	.	.	.	.
[O-][n+]1c2ccccc2c2n1CCCN=C2c1ccc(Cl)cc1	.	.	.	.	.	.
O=c1[nH]c(=O)n(Cc2ccco2)c(O)c1C=NC1CC1	.	.	.	.	.	.
COCc1ccc(CN2CCC(C(=O)Nc3cccc(-c4cccc(Cl)c4)c3)CC2)o1	?	?	.	.	13µM	.
COC(=O)CN1C(c2cccc(Cl)c2)=Nc2ccc(Cl)cc2C1c1ccccc1 (centres undefined)	1.7µM	.	.	.	2.3µM	.
COc1ccccc1/C=C/C(=O)c1c2c(c(C)[nH]c1=O)CCCC2	?	45µM	.	.	?	.
Cc1noc(C(=O)Nc2ccc(F)cc2F)c1Cl	.	?	.	.	.	.
COc1cc(/C=C2\SC(=Nc3ccc(O)cc3)NC2=O)cc(OC)c1O	9.28µM	.	.	.	3.7µM	.
SMILES	Pf growth 96h	Sm TGR block	SARS PLpro yeast	AmpC inh detg	Pf growth 48h	AmpC inh no detg
O=S(=O)(c1ccc(Oc2ccc(Cl)cc2)c(S(=O)(=O)N2CCCCC2)c1)N1CCCCC1	/	.	.	.	4.7µM	.
CCCCN(CC)c1nc(N)c2c(N)nc(OCC)cc2c1C#N	13µM	.	.	.	/	.
CC(C)OC(=O)c1cc2c(=O)[nH]c(C(Cl)(Cl)Cl)nc2o1	.	28µM	.	.	?	.
NS(=O)(=O)c1cc2c(cc1Cl)NC=NS2(=O)=O	.	.	.	?	.	.
Fc1ccc(N/N=C/c2cccnc2)c(F)c1	.	.	.	.	.	.[11.4 µM]
c1ccc(-c2nc(NCc3ccco3)c3ccccc3n2)nc1	2.9µM	.	.	?	2.6µM	.
COc1cc(/C=N/n2c(-c3ccc4c(c3)NC(=O)CO4)csc2=Nc2cccc(C)c2)ccc1O	4.65µM	.	.	.	?	.
Cc1cc(C)cc(Oc2cc(NC(=O)c3cn(C)nc3C)cc([N+](=O)[O-])c2)c1	8.28µM	.	.	?	/	.
C/C(=N\NS(=O)(=O)c1ccccc1)c1cc(Cl)cc(Cl)c1O	.	.	.	.	.	.
CCc1nnc(NC(=O)c2cc(=O)c3cc(C)c(C)cc3o2)s1	/	.	/	.	/	/
Cc1cccc(-n2c(C)c(-c3ccccc3)[nH]c2=S)c1	9.28µM	.	.	.	?	.
O=C(Nc1ccccn1)c1ccc(=O)[nH]n1	/	.	.	.	.	.
COc1cc(C(=O)OCC(=O)NCCCc2ccccc2)ccc1OCC(C)C	5.9µM	.	.	.	?	.
CCOc1ccc(CCNC(=O)Cn2nnc(-c3ccccc3)n2)cc1OCC	/	.	/	.	/	/
CC(=O)NC(c1ccccc1)c1cc(Cl)c2cccnc2c1O (centres undefined)	?	.	?	.	0.83µM	.
CCOC(=O)CSc1nc2cc3c(cc2c(=O)n1CCCC(=O)NCc1ccc2c(c1)OCO2)OCO3	/	.	/	.	/	/
Cc1ccc(C(=O)C(C)OC(=O)CCN2C(=O)C3C4C=CC(C5CC45)C3C2=O)cc1 (centres undefined)	.	.	.	.	.	.
CCOC(=O)c1ccccc1NC(=O)COC(=O)C1CCN(S(=O)(=O)c2ccccc2C(=O)OC)CC1	?	.	.	.	.	?
COc1ccc(NCc2cc3ccc(OC)cc3n(CC(=O)Nc3ccc(C)c(C)c3)c2=O)cc1	/	.	/	.	/	/
O=C(NCc1ccco1)/C(=C\c1cccs1)NC(=O)c1ccsc1	.	.	.	.	.	.
